MITF act: increases MITF-driven TRPM1 promoter luciferase signal | SK-MEL-5 TRPM1-promoter luciferase, 24 h; % of positive control, neutral wells = 0 | activation, % at 12.5 µM | 300,000 tested, 0.75% active | AID 588334;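 active = mean activation of at least 80% with every replicate also reaching 80%; inconclusive = mean reaches 80% but some replicate falls short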;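 note: 0% = neutral control wells and 100% = parthenolide positive control wells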
TRPM1 prom inh: inhibitors of MITF-driven TRPM1 promoter in melanoma cells; SK-MEL-5 TRPM1 promoter luciferase, 24 h; inhibition, % at 12.5 µM; 330,000 tested, 0.83% active;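 active = mean inhibition across replicates of 60% or more, whatever share of single replicates reaches that level; inconclusive = some that reach 60%, reason not given; inactive = mean inhibition across replicates below 60%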
LMP1 NFkB inh: inhibitors of Epstein-Barr LMP1-induced NF-kappaB reporter; LMP1-induced NF-kappaB luciferase reporter cells, luminescence; inhibition, % at 12.5 µM; 350,000 tested, 0.69% active; AID 504558; in the data active = inhibition above about 41%; inconclusive = no clear call, values can overlap the other calls;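 note: 0% = neutral control wells and 100% = reference inhibitor control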
esBAF inh: inhibitors of esBAF chromatin remodeling in mouse ES cells | reporter increase, % at 12.5 µM | Bmi1-luciferase knock-in reporter, 24 h; 100% = twice the neutral-well signal | 350,000 tested, 2% active; in the data active = activation above about 40%; inconclusive = no clear call, values can overlap the other calls;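 note: 0% = median of the plate's neutral control wells and 100% = double that signal; a rise in the Bmi1 reporter signal indicates esBAF inhibition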
Wnt bcat act: activates Wnt/beta-catenin signaling in a reporter cell assay; activation, % at 9.35 µM; 300,000 tested, 1.2% active; activator, plate reader; in the data active = activation above about 30%, passing the limit was not always enough; inconclusive = no clear call, values can overlap the other calls;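 note: 0% = neutral control wells and 100% = positive control wells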
C2C12 statin: suppression of simvastatin myotoxicity; rescue of ATP level, % at 7.49 µM; 330,000 tested, 0.78% active; C2C12 myotubes + simvastatin, ATP luminescence, 48 h; scaled: DMSO 0, geranylgeraniol control 100;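 active = mean ATP rescue above about 67%, or every replicate alone reaching that limit, limit read from the data, passing the limit was not always enough; inconclusive = no clear call, values can overlap the other calls; inactive = mean under the limit and some replicate under it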;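 note: myotubes were challenged with 10 µM simvastatin during compound exposure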
The depositor's hits bear a star; ? = inconclusive; nt = no result given. Only some compounds are listed: those with a hit (about 4% of all), similar ones and a draw of the others.

SMILES	MITF act	TRPM1 prom inh	LMP1 NFkB inh	esBAF inh	Wnt bcat act	C2C12 statin
COc1cccc(OCc2cc(C(=O)N3CCCC3c3ccccn3)no2)c1 (configuration not stated)	80	-74	-23	60*	28	4
COc1ccc(-c2nc3ccccc3[nH]2)cc1	7	-3	30	nt	17	nt
COc1ccccc1-c1nnc(NC(=O)C(C)Sc2nncn2C)s1 (configuration not stated)	-11	13	-5	nt	1	nt
COc1ccccc1-n1cc2ccc([N+](=O)[O-])cc2n1	59	-155	-37	nt	18	nt
COC(=O)/C=C1/S/C(=N/NC(=O)c2ccccc2OC)NC1=O	-3	3	7	-5	0	-4
CCOCCCNC(=O)c1ccc(Br)cc1	7	-8	-23	23	15	-6
Cc1ccc(-c2oc3ccccc3c(=O)c2O)cc1	35	-35	-2	48*	23	1
OC(CNCC(c1ccc(Cl)cc1Cl)c1c[nH]c2ccccc12)c1ccccc1 (configuration not stated)	-99	100*	-37	-1	-22	-14
CO[C@H]1CN(C)C(=O)c2cc(NC(=O)C3CC3)ccc2OC[C@H](C)N(Cc2ccc(F)cc2)C[C@H]1C	nt	nt	nt	4	nt	6
CCc1nnc(NC(=O)Nc2ccccc2OC)s1	135*	-125	-34	?	-5	2
COc1ccc(S(=O)(=O)Nc2ccccc2)cc1	-8	5	5	nt	1	nt
COc1ccccc1C(=O)COC(=O)c1cc(=O)[nH]c2ccccc12	11	-8	3	nt	3	nt
CCN(CC)C(=O)c1cccc(C)c1	14	-13	-56	2	3	4
CN(C)CCNc1ccc(CO)c2sc3ccc(O)cc3c(=O)c12	nt	85*	49*	nt	-9	nt
Cc1ccccc1Oc1cc(NC(=O)Cn2cnc([N+](=O)[O-])c2)cc([N+](=O)[O-])c1	-16	19	0	nt	-2	nt
O=C1c2cccc3cc([N+](=O)[O-])cc(c23)C(=O)N1CCN1CCCC1	-82	84*	74*	-87	1	-233
Cn1c(SCC(=O)N2CCCCCC2)nnc1-c1ccco1	3	-1	-4	0	1	-1
S=C(NCc1cccs1)Nc1cccc(Cl)c1Cl	3	-2	8	nt	nt	nt
O=C(Nc1ccc(N2CCN(Cc3ccccc3F)CC2)cc1)c1ccccc1[N+](=O)[O-]	-10	7	-2	nt	-1	nt
CCC(CO)Nc1ccn2nc(-c3cc(OC)c(OC)c(OC)c3)cc2n1 (configuration not stated)	nt	nt	nt	-6	0	5
COc1ccc(S(=O)(=O)N/N=C\c2ccc3c(c2)OCO3)c(OC)c1	-4	6	24	nt	-9	nt
O=C(Cc1csc(Nc2nc(=S)[nH]c3ccccc23)n1)N1CCN(c2cccc(Cl)c2)CC1	-76	78*	10	-4	-3	-81
COc1cc2oc(-c3ccc(O)cc3)cc(=O)c2c(O)c1OC	25	-26	-9	18	-1	-7
CC(C)(C)c1csc(NC(=O)Cc2cccs2)n1	15	-9	-4	nt	-2	nt
COc1ccc2c(c1)c1ccc3c(c1n2C)C(=O)C=CC3=O	-91	92*	-92	-13	2	-84
SMILES	MITF act	TRPM1 prom inh	LMP1 NFkB inh	esBAF inh	Wnt bcat act	C2C12 statin
CC(Oc1ccccc1)C(=O)Nc1nc(-c2ccccn2)cs1 (configuration not stated)	-63	62*	22	-13	-10	-2
Cc1ccc(NC(=O)c2ccc(CSc3ccccn3)cc2)c(O)c1	nt	-7	3	nt	26	nt
CCOc1ccc(C(=O)Nc2cccc3nsnc23)cc1[N+](=O)[O-]	9	-11	4	nt	-2	nt
CC(=O)Nc1c(O)nc(SC/C=C/CSc2nc(O)c(NC(C)=O)c(=O)[nH]2)[nH]c1=O	1	-4	4	nt	-1	nt
CO[C@H]1CN(C)C(=O)c2ccc(NS(C)(=O)=O)cc2OC[C@@H](C)N(Cc2cccnc2)C[C@@H]1C	nt	nt	nt	-2	nt	-12
CCOC(=O)[C@H]1[C@H]2COc3ccc(OC)cc3[C@@H]2N2C(=O)CN(C)C(=O)[C@@]12C	2	3	47*	-1	-5	11
NC(=S)NNc1ccnc2cc(Cl)ccc12	-6	6	11	nt	0	nt
O=C(CSc1ccccn1)Nc1nonc1[N+](=O)[O-]	-86	86*	-1	2	-2	11
O=C(CNC(=O)c1ccco1)Nc1ccc(OC(F)F)cc1	0	1	2	-2	-5	-1
Cn1cc(Cl)c(C(=O)Nc2cccc(Cl)c2Cl)n1	54	-49	-12	71*	nt	15
Cc1cccc(/C(N)=N/OC(=O)c2cccc3ccccc23)c1	41	-33	-27	49*	25	10
Cc1cccc(NC(=O)Cn2nnc3ccccc32)c1	55	-52	-19	63*	8	-3
O=C(CN1CCOCC1)N1CCN(c2nnc(-c3ccccc3)c3ccccc23)CC1	-6	3	-24	-5	nt	115*
O=C(CSc1nc2ccccc2o1)N1CCN(C(=O)c2ccco2)CC1	5	-4	-2	-6	nt	10
COc1ccc(C(=O)COC(=O)c2cccc(-n3cnnn3)c2)c(OC)c1	92*	-84	-29	56*	18	-8
Brc1csc(/C=N/Nc2nc3ccccc3s2)c1	84*	-76	-67	nt	nt	nt
Cc1cc(C(=O)CN2C(=O)NC3(CCCCC3)C2=O)c(C)n1Cc1ccco1	?	-85	-18	nt	73*	nt
O=C(O)c1ccc(-n2c(/C=C/c3cccc([N+](=O)[O-])c3)nc3ccccc3c2=O)cc1	-2	5	3	-7	-1	7
COc1cccc(C2=CC(=O)C[C@H](c3ccc4c(c3)OCO4)C2)c1	2	4	48*	0	nt	17
COc1ccc(S(=O)(=O)N2CCOCC2)cc1C(=O)Nc1cccc(C(=O)NC2CC2)c1	nt	nt	-8	-3	-2	0
Cn1c(=O)c2c(nc(N3CCNCC3)n2Cc2ccccc2Cl)n(C)c1=O	-3	5	2	-3	-2	-4
CCC(C)C(=O)N1CCc2cc(-c3csc(N)n3)ccc21 (configuration not stated)	68	-71	-15	53*	nt	-57
CCn1c(C)c(C(C)=O)c(NCc2ccccc2)nc1=S	-19	19	5	-8	-1	2
O=S(=O)(Cc1noc(-c2ccccc2Cl)n1)c1ccccn1	?	-84	-19	44*	40*	6
COc1cc(NC(=O)CN(C)S(=O)(=O)c2cccs2)cc(OC)c1	5	-6	nt	6	-3	8
CN1CCN(c2ccc(-c3ccnn3C(=O)Nc3ccccc3)cc2)CC1	49	-49	-3	nt	44*	nt
CCS(=O)(=O)N1Cc2ccccc2CC1C(=O)NCc1cccc(OC)c1 (configuration not stated)	91*	-97	2	nt	-2	nt
CCCCN1CC(O)=C(c2nc3ccccc3s2)C1=N	72	-68	-24	58*	-1	-20
